For experiment [1], the target named is Lysosomal acid glucosylceramidase (Homo sapiens) (UniProt P04062). As to the kind of experiment: Glucocerebrosidase-p2 (AID 348; in the data active means potency below about 10 µM; further: potency means the concentration at half of the fitted maximal effect). Conditions: purified GBA, blue fluorogenic substrate, 40 min. Summed up:
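Compounds titrated from 0.6 nM upwards against 0.2 nM enzyme in pH 5.9 citric acid/KH2PO4, taurocholate, tween-20; blue fluorogenic substrate 80 uM, 40 min room temperature, stopped and read Ex 365/Em 440 for AC50.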

The nature of experiment [2]: AP1 Signaling Pathway (AID 357; active means well fitted curve in either direction with a large enough effect, not every such curve was filed as active;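 further: ME-180 reporter cells stimulated with EGF at its EC50 level; on the % scale 0 is the no-effect control and ±100 the full control effect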). Conditions: ME-180 AP-1-bla reporter, EGF-induced, beta-lactamase ratio, 5 h; at 7.69 µM (top of the series) unless noted. Put shortly:
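Modulation of EGF-driven AP-1 transcription was assessed with a beta-lactamase reporter in ME-180 cells. Compound and EC50 EGF were co-incubated 5 hours at 37 °C before 2.5-hour CCF4 loading at room temperature and dual-emission reading.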

The target of experiment [3] is Cytochrome P450 1A2 (Homo sapiens) (UniProt P05177). In words: p450-cyp1a2 (AID 410; calls by dose curve; further: potency means the concentration at half of the fitted maximal effect). Particulars: recombinant CYP1A2, luciferin-ME demethylation, luminescence; series mostly up to 57 µM. Summed up:
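Inhibition was calculated relative to 57 uM furafylline (full inhibition). The reaction used human CYP1A2 at 20nM with Luciferin-ME at its Km, 100uM, driven by an NADPH-regenerating system for 60 min at room temperature.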

The nature of experiment [4]: NFAT Signaling Pathway (AID 444; active means well fitted curve in either direction with a large enough effect, not every such curve was filed as active;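 further: carbachol stimulus at about its EC50 of 1 µM final; on the % scale 0 is the no-effect control and ±100 the full control effect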). Particulars: Jurkat NFAT-bla M1, carbachol, beta-lactamase ratio, 5 h; at 7.69 µM (top of the series) unless noted. Put shortly: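 Read-out: CCF4 FRET ratio (460 nm/530 nm) after 1 h RT dye loading, used for %activity and AC50 from titration series. Cells: Jurkat NFAT-β-lactamase/M1 line, treated with compound plus 1 uM carbachol for 5 h, 37 °C.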

Experiment [5] addresses Glucocorticoid receptor (Homo sapiens) (UniProt P04150). In words: GR-GFP Redistribution (AID 450;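 active means compounds whose dose series gives a full or clear partial fitted curve of increased nuclear translocation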; further: potency means the concentration at half of the fitted maximal effect). Conditions: U2OS GR-GFP nuclear translocation, laser cytometry, 2 h.
The target is the same in experiment [6]. As to the kind of experiment: GR-EFC Redistribution (AID 451; calls by dose curve; further: potency means the concentration at half of the fitted maximal effect). Particulars: CHO-K1 GR-EFC translocation, beta-gal luminescence, 2 h. Put shortly: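 Translocation of GR-ED fusion to nuclear EA restores b-gal, read by luminescence after 1 h room-temperature detection. Engineered CHO-K1 biosensor cells, 1,000/well, exposed 2 h at 37 C to titrations up to 46 uM final.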

The target of experiment [7] is Mitogen-activated protein kinase 10 (Mus musculus) (UniProt Q61831). As to the kind of experiment: JNK3 AlphaScreen Assay (AID 530; active means well fitted curve in either direction with a large enough effect, not every such curve was filed as active;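 further: kinase came from lysate of stimulated human HepG2 cells; signal reports phosphorylation of biotinylated GST-cJun 1-79 at Ser73 with 10 µM ATP; on the % scale 0 is the no-effect control and ±100 the full control effect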). Particulars: JNK3 lysate, c-Jun phosphorylation; series mostly up to 57.1 µM. Put shortly:
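Room-temperature AlphaScreen kinase assay; pre-activated HepG2 lysate as JNK3 source, biotin-GST-cJun(1-79) substrate, 10 uM ATP, compound 15 min preincubation.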
For orientation: Alpha assays give light when donor and acceptor beads are brought close together.

The target of experiment [8] is Cytochrome P450 2C19 (Homo sapiens) (UniProt P33261). In words: qHTS Assay for Inhibitors and Substrates of Cytochrome P450 2C19 (AID 899). Further: potency means the concentration at half of the fitted maximal effect; nearly all actives have a fitted effect of over 60% in size. Conditions: recombinant CYP2C19, luciferin-H EGE luminescence; series mostly up to 57.1 µM. Summed up: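 Luminescence readout of luciferin formed from 10uM Luciferin-H EGE (KM level) by 5 nM CYP2C19 in 50mM KPO4. 60 min NADPH-driven reaction at 37C after 10 min compound preincubation; data scaled to 57uM ketoconazole inhibition.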
Sequence of Cytochrome P450 2C19 (Homo sapiens) (P33261 whole entry, looked up): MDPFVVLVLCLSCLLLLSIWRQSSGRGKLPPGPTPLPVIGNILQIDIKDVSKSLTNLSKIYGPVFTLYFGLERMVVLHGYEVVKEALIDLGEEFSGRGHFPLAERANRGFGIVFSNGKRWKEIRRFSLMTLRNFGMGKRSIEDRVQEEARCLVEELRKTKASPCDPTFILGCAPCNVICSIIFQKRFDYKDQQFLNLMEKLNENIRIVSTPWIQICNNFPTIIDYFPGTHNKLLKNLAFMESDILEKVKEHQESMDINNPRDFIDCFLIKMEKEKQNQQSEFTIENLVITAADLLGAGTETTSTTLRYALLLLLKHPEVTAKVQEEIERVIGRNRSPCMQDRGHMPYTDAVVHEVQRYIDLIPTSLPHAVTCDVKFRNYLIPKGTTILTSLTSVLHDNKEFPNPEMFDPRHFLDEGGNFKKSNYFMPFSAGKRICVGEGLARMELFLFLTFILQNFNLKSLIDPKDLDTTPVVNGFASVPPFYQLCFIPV

Experiment [9] can be described thus: qHTS Assay for Lipid Storage Modulators (AID 1519; calls by dose curve). Particulars: Drosophila S3 cells, BODIPY lipid droplet/cell ratio, laser cytometry, cells loaded with oleic acid; for activity change, negative = inhibition: at 57.5 µM (top of the series). Summed up: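 Cells seeded at 5,000 per well were treated with compounds over a concentration series and loaded with oleic acid (400 uM, as added). Lipid droplet fluorescence (488 nm excitation, 500-530 nm channel) was read by laser-scanning cytometry and normalized to 20 uM Triacsin C.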
(In general: In qHTS, concentration-response curves come from the screen itself.)

Experiment [10] addresses Dual specificity protein kinase CLK4 (Homo sapiens) (UniProt Q9HAZ1). As to the kind of experiment: qHTS Assay for Inhibitors of CDC-like Kinase 4 (Kinase-Glo Assay) (AID 1770). Further: on the % scale 0 is the no-effect control and ±100 the full control effect; nearly all actives have a fitted effect of over 65% in size. Particulars: recombinant Clk4, Kinase-Glo ATP depletion luminescence; series mostly up to 66.7 µM. Summed up:
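Luminescent ATP-depletion read-out (Kinase-Glo) after 4.5 h room-temperature reaction of Clk4 (25 nM final) with RS peptide (100 uM) and ATP (1 uM), pH 7.5 Tris buffer with MgCl2 and DTT.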

Experiment [11] shares this target. As to the kind of experiment: qHTS Assay for Inhibitors of CDC-like Kinase 4 (ADP-FP Assay) (AID 1795).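 Further: recombinant human CLK4 phosphorylating RS repeat peptide at 1 µM ATP; on the % scale 0 is the no-effect control and ±100 the full control effect; nearly all actives have a fitted effect of over 60% in size.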 Particulars: Transcreener ADP fluorescence polarization; series mostly up to 50 µM. Put shortly: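 Kinase activity was measured as ADP production using Transcreener orange tracer (4 nM) and ADP antibody (1 ug/mL) fluorescence polarization, with ADP calculated from a calibration curve. The 1 h reaction contained 6.25 nM Clk4, 1 uM ATP and 100 uM RS peptide at pH 7.5 with Mg2+.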

The target of experiment [12] is Ubiquitin carboxyl-terminal hydrolase 1 (Homo sapiens) (UniProt O94782). As to the kind of experiment: Inhibitors of USP1/UAF1: Pilot qHTS (AID 504865). Further: nearly all actives have a fitted effect of over 35% in size. Further: potency means the concentration at half of the fitted maximal effect. Conditions: purified USP1/UAF1, Ub-rhodamine cleavage fluorescence; series mostly up to 54.9 µM. Summed up: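 Deubiquitinase activity followed as kinetic rhodamine fluorescence release from 150 nM Ub-Rho. 1 nM USP1/UAF1 with compound, after 15 min room-temperature preincubation, in HEPES pH 7.8 buffer containing TCEP, EDTA, BSA and Tween-20.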
Sequence of Ubiquitin carboxyl-terminal hydrolase 1 (Homo sapiens) (O94782 whole entry, looked up): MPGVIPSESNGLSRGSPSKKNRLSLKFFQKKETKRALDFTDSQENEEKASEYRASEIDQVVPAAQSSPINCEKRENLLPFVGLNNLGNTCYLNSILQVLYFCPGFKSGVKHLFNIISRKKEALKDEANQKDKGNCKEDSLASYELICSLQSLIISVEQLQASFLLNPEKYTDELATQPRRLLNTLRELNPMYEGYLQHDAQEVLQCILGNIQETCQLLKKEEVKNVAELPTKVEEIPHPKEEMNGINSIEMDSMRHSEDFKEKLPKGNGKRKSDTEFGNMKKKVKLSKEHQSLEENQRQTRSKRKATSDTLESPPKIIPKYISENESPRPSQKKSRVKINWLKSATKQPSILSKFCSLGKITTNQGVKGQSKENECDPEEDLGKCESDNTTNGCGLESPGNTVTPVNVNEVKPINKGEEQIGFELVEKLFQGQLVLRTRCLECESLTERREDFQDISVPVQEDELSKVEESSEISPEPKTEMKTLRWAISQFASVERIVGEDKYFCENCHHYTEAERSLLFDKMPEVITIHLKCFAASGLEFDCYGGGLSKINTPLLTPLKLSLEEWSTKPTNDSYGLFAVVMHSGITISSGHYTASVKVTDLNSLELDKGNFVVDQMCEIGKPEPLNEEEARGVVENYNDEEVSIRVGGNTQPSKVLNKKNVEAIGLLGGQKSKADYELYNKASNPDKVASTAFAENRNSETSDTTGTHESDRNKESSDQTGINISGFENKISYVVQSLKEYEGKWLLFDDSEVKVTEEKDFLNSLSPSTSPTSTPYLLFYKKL

Experiment [13] in a line: Primary qHTS for small molecule stabilizers of the endoplasmic reticulum resident proteome: Secreted ER Calcium Modulated Protein (SERCaMP) assay (AID 1508630). Further: on the % scale 0 is the no-effect control and ±100 the full control effect. Conditions: SH-SY5Y GLuc-SERCaMP (Gaussia luciferase released on ER calcium loss) secretion, thapsigargin, luminescence; series mostly up to 38.4 µM. Summed up:
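GLuc-SERCaMP-expressing SH-SY5Y cells, pretreated 16 h with compound, are challenged with thapsigargin to empty ER calcium stores; after 4 h, coelenterazine is added directly to the medium and luminescence is imaged.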

The nature of experiment [14]: Stat Signaling Pathway (AID 446; active means well fitted curve in either direction with a large enough effect, not every such curve was filed as active). Conditions: ME-180 SIE beta-lactamase reporter, IL-6 stimulated, 5 h; at 7.69 µM (top of the series) unless noted. Put shortly: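 ME-180 cells carrying a SIE-driven beta-lactamase reporter are stimulated with 40 pM IL-6 for 5 h at 37C in the presence of compound. The 460/530 nm FRET substrate ratio is read after 2.5 h at RT. Data are normalised to 300 pM IL-6 and to 125 nM JAK inhibitor controls.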

The target in experiment [15] is 3',5'-cyclic-AMP phosphodiesterase 4B (Homo sapiens) (UniProt Q07343). As to the kind of experiment: qHTS Assay for Inhibitors of PDE-IV (AID 607; active means well fitted activation curve with a large enough effect in the main read-out, with a control signal flat, not every such curve was filed as active; further: % of control where 0% means no effect). Particulars: HEK293 ACTOne CNG channel cells, membrane potential fluorescence; series mostly up to 22.9 µM. Summed up: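 HEK293 ACTOne cells with CNG channel (1000/well), endogenous PDE4; membrane potential dye, compounds up to 22.9 uM final. Fluorescence Ex 535/Em 590; RO 20-1724 (100 uM final) as reference.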
Sequence of 3',5'-cyclic-AMP phosphodiesterase 4B (Homo sapiens) (Q07343 whole entry, looked up): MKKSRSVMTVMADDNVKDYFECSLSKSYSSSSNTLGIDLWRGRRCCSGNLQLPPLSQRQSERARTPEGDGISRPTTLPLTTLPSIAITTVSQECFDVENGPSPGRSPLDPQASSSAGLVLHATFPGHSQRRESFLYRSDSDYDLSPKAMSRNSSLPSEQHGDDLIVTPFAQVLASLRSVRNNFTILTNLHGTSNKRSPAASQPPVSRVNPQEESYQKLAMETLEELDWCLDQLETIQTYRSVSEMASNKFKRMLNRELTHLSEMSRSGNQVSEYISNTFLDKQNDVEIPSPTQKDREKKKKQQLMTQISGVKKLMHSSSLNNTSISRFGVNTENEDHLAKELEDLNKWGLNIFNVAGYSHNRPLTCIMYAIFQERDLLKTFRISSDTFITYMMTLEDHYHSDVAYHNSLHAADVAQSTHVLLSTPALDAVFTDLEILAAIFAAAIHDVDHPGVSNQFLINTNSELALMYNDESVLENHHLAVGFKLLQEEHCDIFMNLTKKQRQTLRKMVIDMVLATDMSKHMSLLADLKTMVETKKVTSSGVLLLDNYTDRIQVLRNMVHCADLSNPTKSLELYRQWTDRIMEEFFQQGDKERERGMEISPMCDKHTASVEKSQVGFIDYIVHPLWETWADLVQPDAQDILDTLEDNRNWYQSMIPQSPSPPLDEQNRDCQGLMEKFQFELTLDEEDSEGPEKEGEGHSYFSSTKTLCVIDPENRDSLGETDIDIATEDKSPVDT

The target in experiment [16] is Cytochrome P450 3A4 (Homo sapiens) (UniProt P08684). As to the kind of experiment: qHTS Assay for Activators of Cytochrome P450 3A4 (AID 885). Further: nearly all actives have a fitted effect of over 65% in size. Further: potency means the concentration at half of the fitted maximal effect. Conditions: recombinant CYP3A4, Luciferin-PPXE luminescence, 60 min; series mostly up to 57.1 µM. Put shortly: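 Human CYP3A4 (20 nM) with Luciferin-PPXE at 25 uM (its KM) in 200 mM KPO4; 10 min compound preincubation, then NADPH regeneration and 60 min reaction at RT. Luciferin read by luminescence; normalized to 57 uM ketoconazole full inhibition.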
Sequence of Cytochrome P450 3A4 (Homo sapiens) (P08684 whole entry, looked up): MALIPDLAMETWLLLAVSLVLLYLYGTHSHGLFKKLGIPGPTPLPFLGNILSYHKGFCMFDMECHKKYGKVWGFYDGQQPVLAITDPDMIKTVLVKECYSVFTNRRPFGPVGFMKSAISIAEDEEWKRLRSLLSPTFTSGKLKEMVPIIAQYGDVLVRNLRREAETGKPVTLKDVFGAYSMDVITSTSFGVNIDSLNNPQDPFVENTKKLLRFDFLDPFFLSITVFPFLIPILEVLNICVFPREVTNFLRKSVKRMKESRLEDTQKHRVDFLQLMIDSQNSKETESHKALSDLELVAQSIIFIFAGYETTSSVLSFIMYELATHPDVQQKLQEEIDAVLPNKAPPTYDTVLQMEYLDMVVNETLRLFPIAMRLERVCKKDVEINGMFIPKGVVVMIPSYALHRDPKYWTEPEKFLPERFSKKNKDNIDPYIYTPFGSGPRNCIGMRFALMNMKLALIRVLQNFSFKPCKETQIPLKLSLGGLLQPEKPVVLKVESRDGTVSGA

Experiment [17] can be described thus: qHTS Assay for Identification of Small Molecule Agonists for Hypoxia Response Element Signaling Pathway (AID 914; active means well fitted activation curve with a large enough effect in the signal ratio, with a control signal flat, not every such curve was filed as active; the % refers to the signal ratio; further: % of control where 0% means no effect). Particulars: ME-180 (cervical carcinoma) HRE-bla reporter, beta-lactamase ratio, CoCl2, 17 h; activation: stronger effect = higher value. Summed up:
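HRE-bla ME-180 cells with beta-lactamase reporter under hypoxia response element, compounds with EC50 CoCl2 for 17 hours at 37 C. CCF4 substrate, 460nm/530nm emission ratio gave %Activity; AC50 from titration series.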

Experiment [18] addresses Cytochrome P450 3A4 (Homo sapiens) (UniProt P08684). In words: qHTS Assay for Inhibitors and Substrates of Cytochrome P450 3A4 (AID 884). Further: on the % scale 0 is the no-effect control and ±100 the full control effect; nearly all actives have a fitted effect of over 50% in size. Particulars: recombinant CYP3A4, Luciferin-PPXE luminescence; series mostly up to 57.1 µM. Summed up:
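20 nM human CYP3A4 with 25 uM Luciferin-PPXE (at KM) in 200 mM KPO4, preincubated 10 min with compound; NADPH regeneration started a 60 min RT reaction. Luciferin detected by luminescence, normalized to 57 uM ketoconazole as full inhibition.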

Setting [19] is: measured here: cell count channel max response.
Where [20] appears, read: measured here: lipid channel max response.

Records with an inconclusive call do not appear. Activity calls are given as the source filed them. Unless noted, the call rests on the fitted dose curve; in most records, active means well fitted curve in the direction sought with a large enough effect; inconclusive means small, poorly fitted or top-dose-only effect, or another doubt; inactive means no such curve, though single readings can be large; an effect the other way counts as inactive or inconclusive. Where only a bound is given, the exact number is not on record here.

The results in this text go back to PubChem BioAssay (NCATS).

Sequence of Dual specificity protein kinase CLK4 (Homo sapiens) (Q9HAZ1 whole entry, looked up): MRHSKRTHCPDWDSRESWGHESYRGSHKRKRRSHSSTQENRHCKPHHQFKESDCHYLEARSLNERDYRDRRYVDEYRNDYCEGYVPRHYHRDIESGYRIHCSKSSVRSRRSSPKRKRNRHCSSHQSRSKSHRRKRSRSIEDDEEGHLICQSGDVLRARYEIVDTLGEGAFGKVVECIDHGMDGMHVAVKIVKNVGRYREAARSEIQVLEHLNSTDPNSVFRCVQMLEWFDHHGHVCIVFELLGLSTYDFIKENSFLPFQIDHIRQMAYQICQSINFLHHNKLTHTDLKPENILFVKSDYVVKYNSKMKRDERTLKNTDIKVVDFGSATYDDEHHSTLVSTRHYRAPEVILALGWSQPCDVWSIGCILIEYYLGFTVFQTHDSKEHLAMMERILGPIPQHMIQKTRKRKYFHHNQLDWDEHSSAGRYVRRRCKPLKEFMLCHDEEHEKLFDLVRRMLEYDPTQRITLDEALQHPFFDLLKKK
Sequence of Lysosomal acid glucosylceramidase (Homo sapiens) (P04062 whole entry, looked up): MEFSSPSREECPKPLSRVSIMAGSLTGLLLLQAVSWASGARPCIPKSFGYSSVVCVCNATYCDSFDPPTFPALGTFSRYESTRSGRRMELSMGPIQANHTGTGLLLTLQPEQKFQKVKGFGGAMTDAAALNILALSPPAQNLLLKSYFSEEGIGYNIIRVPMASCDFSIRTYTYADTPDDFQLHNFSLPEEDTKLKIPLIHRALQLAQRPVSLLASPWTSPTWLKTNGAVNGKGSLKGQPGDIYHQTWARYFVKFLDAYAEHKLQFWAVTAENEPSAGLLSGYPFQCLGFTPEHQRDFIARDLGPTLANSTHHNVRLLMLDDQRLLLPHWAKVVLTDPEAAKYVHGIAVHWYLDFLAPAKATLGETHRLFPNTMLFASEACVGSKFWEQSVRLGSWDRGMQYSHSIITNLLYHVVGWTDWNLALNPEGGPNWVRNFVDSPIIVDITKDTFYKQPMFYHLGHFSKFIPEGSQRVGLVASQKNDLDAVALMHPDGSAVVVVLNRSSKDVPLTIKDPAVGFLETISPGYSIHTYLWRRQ
Sequence of Cytochrome P450 1A2 (Homo sapiens) (P05177 whole entry, looked up): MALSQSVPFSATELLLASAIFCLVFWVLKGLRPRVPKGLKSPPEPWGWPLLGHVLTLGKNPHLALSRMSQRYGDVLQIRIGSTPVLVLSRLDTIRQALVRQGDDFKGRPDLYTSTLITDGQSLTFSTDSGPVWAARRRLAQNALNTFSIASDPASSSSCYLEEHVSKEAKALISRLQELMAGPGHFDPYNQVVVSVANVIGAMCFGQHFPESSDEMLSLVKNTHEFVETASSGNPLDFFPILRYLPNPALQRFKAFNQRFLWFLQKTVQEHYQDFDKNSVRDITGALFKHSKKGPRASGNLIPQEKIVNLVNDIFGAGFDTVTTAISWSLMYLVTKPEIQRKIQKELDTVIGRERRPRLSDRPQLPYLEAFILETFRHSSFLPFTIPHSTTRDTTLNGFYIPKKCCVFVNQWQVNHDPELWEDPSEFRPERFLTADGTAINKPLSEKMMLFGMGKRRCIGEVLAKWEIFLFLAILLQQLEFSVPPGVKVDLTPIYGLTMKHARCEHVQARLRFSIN
Sequence of Glucocorticoid receptor (Homo sapiens) (P04150 whole entry, looked up, the tested form may be a part): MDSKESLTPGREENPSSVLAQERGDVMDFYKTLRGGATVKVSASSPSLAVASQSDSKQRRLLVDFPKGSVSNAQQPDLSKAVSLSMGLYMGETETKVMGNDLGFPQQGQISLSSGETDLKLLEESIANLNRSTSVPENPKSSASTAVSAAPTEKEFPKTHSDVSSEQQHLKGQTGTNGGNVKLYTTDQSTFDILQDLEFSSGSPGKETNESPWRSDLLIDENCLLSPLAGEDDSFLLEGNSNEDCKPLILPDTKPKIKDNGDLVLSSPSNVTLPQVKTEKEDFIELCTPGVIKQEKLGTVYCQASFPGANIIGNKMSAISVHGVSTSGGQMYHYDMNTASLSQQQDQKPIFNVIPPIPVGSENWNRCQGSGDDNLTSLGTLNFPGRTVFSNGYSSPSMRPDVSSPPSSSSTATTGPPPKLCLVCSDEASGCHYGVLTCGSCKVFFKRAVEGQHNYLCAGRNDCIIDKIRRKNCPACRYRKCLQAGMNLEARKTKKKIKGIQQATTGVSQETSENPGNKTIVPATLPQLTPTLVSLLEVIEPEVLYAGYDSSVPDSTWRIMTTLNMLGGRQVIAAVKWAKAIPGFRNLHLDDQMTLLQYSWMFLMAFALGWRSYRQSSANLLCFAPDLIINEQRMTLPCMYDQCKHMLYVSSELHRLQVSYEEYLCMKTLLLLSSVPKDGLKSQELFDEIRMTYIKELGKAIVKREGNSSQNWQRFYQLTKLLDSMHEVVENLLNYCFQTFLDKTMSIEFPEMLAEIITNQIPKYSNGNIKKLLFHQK

With `Cc1ccccc1-c1cc(NCc2ccccc2)ncn1`, the Potency in experiment [1] is > 11.4 µM (inactive); in experiment [3], 3.98 µM (active); in experiment [5] it was > 46 µM (inactive); in experiment [6], > 46 µM (inactive); in [8], 3.16 µM (active); in [12] it was 20 µM (active). Further, the activity change, negative = inhibition was 19.4% (inactive) in experiment [2], -13.3% (inactive) in [4] and 4.42% (inactive) in experiment [9]. The result in experiment [7] was inactive. The max response in [9] (setting [19]) was 24.9%; in experiment [9] (setting [20]), 28.2%. For the same molecule, the Potency result in experiment [10], in [11] and in experiment [13] was “inactive” throughout.

For the molecule `COCCn1c(=O)cnc2cnc(Oc3ccccc3)nc21`, the Potency is > 11.4 µM (inactive) in experiment [1], 15.8 µM (active) in [3], > 9.22 µM (inactive) in experiment [5] and > 46 µM (inactive) in [6]. Besides, the activity change, negative = inhibition in [2] was -14.7% (inactive); in [4], -0.802% (inactive); in experiment [9] it was 3.04% (inactive). In addition, the activity, negative = inhibition in experiment [14] was -13.1% (inactive). The result in [7] was inactive. Also, the Potency entry in [15], in experiment [16], in [10], in experiment [11], in experiment [12] and in experiment [13] was “inactive” each time. In experiment [17], the activation is 10.1% (inactive). Moreover, the max response came out at 12% in experiment [9] (setting [19]) and 12.6% in [9] (setting [20]).

As to `Cc1ccccc1-c1cc(Nc2ccccc2)ncn1`, the Potency in [1] was > 11.4 µM (inactive); in [3], 3.98 µM (active); in [5] it was > 46 µM (inactive); in [6], > 46 µM (inactive); in experiment [8] it was 3.16 µM (active). For the same molecule, the activity change, negative = inhibition in experiment [2] is -4.93% (inactive); in [4], 1.39% (inactive); in [9], 4.64% (inactive). Moreover, the activity, negative = inhibition in [14] is 4.11% (inactive). For the same molecule, the result in experiment [7] was inactive. Moreover, the Potency result in [18], in experiment [10], in experiment [11], in [12] and in experiment [13] was “inactive” in each case. Also, the max response worked out at 30.6% in [9] (setting [19]) and 31.4% in [9] (setting [20]).

For `FC(F)(F)c1ccccc1-c1cc(NCc2ccccc2)ncn1`, the Potency was > 11.4 µM (inactive) in [1]; 12.6 µM (active) in experiment [3]; > 46 µM (inactive) in [5]; > 46 µM (inactive) in [6]; 10 µM (active) in experiment [16]. Besides, the activity change, negative = inhibition in experiment [2] was -15.2% (inactive); in experiment [4], -0.248% (inactive); in experiment [9], 5.85% (inactive). Further, in [14], the activity, negative = inhibition was 4.93% (inactive). Also, in experiment [7], the call was inactive. For the same molecule, the Potency result in experiment [18], in experiment [10], in experiment [11] and in [13] was “inactive” in each case. The max response in experiment [9] (setting [19]) stood at 14.8%; in experiment [9] (setting [20]) it was 20.1%.

As to `Cc1ccccc1-c1nccc(NCCN2CCOCC2)n1`, the Potency in experiment [1] is > 11.4 µM (inactive); in [3] it was 5.01 µM (active); in experiment [5], > 46 µM (inactive); in experiment [6] it was > 46 µM (inactive). For the same molecule, the activity change, negative = inhibition in [2] is 20.7% (inactive); in [4] it was -13.9% (inactive); in [9], 3.61% (inactive). Further, the activity, negative = inhibition in experiment [14] is -1.96% (inactive). Besides, the molecule was classed as inactive in experiment [7]. The Potency result in experiment [15], in experiment [16], in experiment [10], in [11], in experiment [12] and in experiment [13] was “inactive” each time. The max response in [9] (setting [19]) is 17.5%; in experiment [9] (setting [20]) it was 21.4%.
